The text below walks through data of PubChem BioAssay (Tox21).

Inconclusive results are not listed. Where a call stands in place of a potency, no number is given. Active and inactive are the calls of the source. Calls come from the whole dose curve; as a rule, active = well fitted cell-killing curve with a large enough effect in the repeat runs; inconclusive = weak or mixed curves; inactive = no such curve, though single readings can be large or run the other way.
Potency is the fitted concentration of half-maximal effect.

The test can be described thus: qHTS assay to identify small molecule antagonists of the androgen receptor (AR) signaling pathway - cell viability counter screen (AID 743033; note: nearly all actives have a fitted effect of over 45% in size). To be noted: AR-bla HEK293 viability, CellTiter-Glo luminescence, 16 h; series mostly up to 58.5 µM. The source says:
National Center for Advancing Translational Sciences [NCATS]
NIH Chemical Genomics Center [NCGC]
U.S. Environmental Protection Agency [EPA]
National Institutes of Environmental Health Sciences [NIEHS]
National Toxicology Program [NTP]
U.S. Food and Drug Administration [FDA]
Androgen receptor (AR), a nuclear hormone receptor, plays a critical role in AR-dependent prostate cancer and other androgen related diseases. Endocrine disrupting chemicals (EDCs) and their interactions with steroid hormone receptors like AR may cause disruption of normal endocrine function as well as interfere with metabolic homeostasis, reproduction, developmental and behavioral functions. To identify the compounds that inhibit AR signaling, GeneBLAzer AR-UAS-bla-GripTite cell line (Invitrogen, Carlsbad, CA, USA) containing a beta-lactamase reporter gene under control of an Upstream Activator Sequence (UAS) stably integrated into HEK293 cells was used to screen the Tox21 10K compound library. The cytotoxicity of the Tox21 compound library against the AR-bla cell line was tested in parallel by measuring the cell viability using CellTiter-Glo assay in the same wells.
Tox21 Assay Protocol Summary:
AR-bla cells were dispensed at 2,000 cells/5 uL of assay medium per well into black wall/clear-bottom 1536-well plates using a Multidrop Combi (ThermoFisher Scientific, Waltham, MA) dispenser. After the assay plates were incubated at a 37C and 5% CO2 for 4 hr, 23 nL of compounds dissolved in DMSO, positive controls or DMSO only was transferred to the assay plate by a Pintool station (Kalypsys, San Diego, CA), followed by addition of 1 uL of agonist (R1881) in culture medium using a Bioraptr Flying Reagent Dispenser (FRD) workstation (Beckman Coulter, Indianapolis, IN, USA). The plates were incubated at a 37C and 5% CO2 for 16 h. After 1 uL of LiveBLAzerTM B/G FRET substrate was added using a Bioraptr FRD, the plates were incubated at room temperature for 2 h and fluorescence intensity was measured by an Envision plate reader (PerkinElmer, Shelton, CT). For cell viability readout that measures cytotoxicity, 4 ul/well of CellTiter-Glo reagent was added into the assay plates using a Bioraptr FRD. After 30 min incubation at room temperature, the luminescence intensity in the plates was measured using a ViewLux (PerkinElmer) plate reader.
Background: In qHTS, concentration-response curves come from the screen itself.
Take `CC(C)O.CC(C)O.OCCN(CCO)CCO.OCCN(CCO)CCO.[Ti]`: the Potency result was “inactive”.

With `CCCCCC[N+](=O)[O-]`, the Potency entry was “inactive”.

As for `CCCN(CC1CC1)c1c([N+](=O)[O-])cc(C(F)(F)F)cc1[N+](=O)[O-]`, the Potency result is “inactive”.

In the case of `O=C1c2ccccc2C(=O)C1C(=O)C(c1ccccc1)c1ccccc1`, the Potency result was “inactive”.

In the case of `CC(c1ccc(O)cc1)(c1ccc(O)cc1)c1ccc(O)cc1`, the Potency result was “inactive”.

As to `O=C(O)COc1ccc(Cl)cc1`, the Potency entry was “inactive”.

As for `CCOP(=S)(OCC)SCSCC`, the Potency result was “inactive”.

Consider `CC[C@H]1C[C@H]2[C@@H]3CCC4=CC(=O)CC[C@@H]4[C@H]3CC[C@]2(C)[C@H]1O`, for which the Potency result was “inactive”.

As to `CCCCC(CC)COP(=O)(Oc1ccccc1)Oc1ccccc1` (stereo not given), the Potency result is “inactive”.

Turning to `CCCCN=C=O`, the Potency entry was “inactive”.

As for `COC(=O)C(Cl)C(=O)OC`, the Potency result is “inactive”.

Consider `Clc1cc(Cl)c(Cl)c(Cl)c1`, for which the Potency result is “inactive”.

Consider `CCCCOC(=O)c1ccccc1C(=O)OCc1ccccc1`, for which the Potency result is “inactive”.

For `CO/C=C(/C(=O)OC)c1ccccc1COc1cccc(C(F)(F)F)n1`, the Potency was 3.46 µM (active).

Turning to `O=NN1CCNCC1`, the Potency result was “inactive”.

For `Cc1ccccc1C(=O)Nc1cccc(OC(C)C)c1`, the Potency entry is “inactive”.

`CCCCCCCCCC(=O)O[C@H]1CC[C@H]2[C@@H]3CCC4=CC(=O)CC[C@@H]4[C@H]3CC[C@]12C`: the Potency result is “inactive”.

In the case of `O=C=Nc1ccc(Cl)cc1`, the Potency entry was “inactive”.

On to `Clc1cc(C(Cl)(Cl)Cl)cnc1Cl`, for which the Potency result was “inactive”.

As to `CCC(Cl)CCl` (stereo not given), the Potency entry is “inactive”.

In the case of `CCOP(=O)(OCC)Oc1ccc([N+](=O)[O-])cc1`, the Potency result is “inactive”.

As for `CC(Cl)Cl`, the Potency entry was “inactive”.

`CCOc1ccc(C(C)(C)COCc2cccc(Oc3ccccc3)c2)cc1`: the Potency result was “inactive”.

Consider `CN(C)c1ccc(N(C)C)cc1`, for which the Potency entry is “inactive”.

Take `NCC(CC(=O)O)c1ccc(Cl)cc1` (stereo not given): the Potency entry was “inactive”.

Take `COCC(C)N(C(=O)CCl)c1c(C)csc1C` (stereo not given): the Potency result is “inactive”.

On to `O=C1C(Cl)C(CCl)CN1c1cccc(C(F)(F)F)c1` (stereo not given), for which the Potency entry is “inactive”.

As to `CCCC(=O)Cl`, the Potency result was “inactive”.

For the molecule `O=C(C(Cl)(Cl)Cl)C(Cl)(Cl)Cl`, the Potency entry was “inactive”.

As to `S=C=NCc1ccccc1`, the Potency result is “inactive”.

Regarding `CCOC(=O)C(Cl)C(C)=O` (stereo not given), the Potency result was “inactive”.

Turning to `Brc1ccc(Oc2ccccc2)cc1`, the Potency result was “inactive”.

Take `C/C(=C\c1ccccc1)[N+](=O)[O-]`: the Potency is 24.5 µM (active).

For the molecule `CC1CC(CC2CCC(N)C(C)C2)CCC1N` (stereo not given), the Potency entry is “inactive”.

With `C=CC(=O)OCCCCO`, the Potency result was “inactive”.

Consider `CCC(COC(=O)c1cc(OC)c(OC)c(OC)c1)(c1ccccc1)N(C)C` (stereo not given), for which the Potency result is “inactive”.

In the case of `CO[C@@H]1[C@H](OC(=O)NC(=O)CCl)CC[C@]2(CO2)[C@H]1[C@@]1(C)O[C@@H]1CC=C(C)C`, the Potency result is “inactive”.

Turning to `COC(=O)c1cncn1C(C)c1ccccc1` (stereo not given), the Potency result was “inactive”.

As for `O=NN1CCCCCC1`, the Potency result was “inactive”.

Regarding `C=C(C#N)CCC#N`, the Potency result was “inactive”.
